± gives the standard deviation.
Columns and labels:
Conditions in all cases: modulator concentration 10 µM
[1] = test system: RAW-Dual (murine macrophage reporter line); assay: NF-kB reporter (SEAP) activity fold change vs agonist alone; higher = enhanced NF-kB activity
Summary of the method: (§1)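 Overnight stimulation with a PRR agonist followed pre-incubation for 1 hour at 37 °C with compound at 10 μM final. This was done in RAW-Dual murine macrophage reporter cells seeded at 50 000 per well in 384-well plates. NF-κB (SEAP, QUANTI-Blue absorbance at 620 nm) and IRF (Lucia luciferase, QUANTI-Luc luminescence) were read from the supernatant. Each reporter's fold change relative to the mean agonist-only control on the same plate was averaged over replicate plates.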

[2] = test system: RAW-Dual (murine macrophage reporter line); assay: IRF reporter (Lucia luciferase) activity fold change vs agonist alone; higher = enhanced IRF activity
Summary of the method: as §1

[3] = test system: RAW-Dual (murine macrophage reporter line); assay: viability score (confluency relative to resting cells, overnight) (fraction); higher = more viable, active = viable (0.7 or more)
Summary of the method: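 RAW-Dual macrophages in 384-well plates were exposed overnight to compound at 10 μM final. Confluency was imaged with IncuCyte, and two confluency masks were generated with IncuCyte software over all imaged wells. The viability score is confluency expressed relative to resting cells. Compounds were called viable if both masks exceeded 70% of resting cells.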

[4] = agonist: CpG ODN 1826 0.5 ug/mL

Row | SMILES | NF-kB reporter [1, 4] | NF-kB reporter ([1]; agonist: LPS 0.1 ug/mL) | NF-kB reporter ([1]; agonist: MPLA […]) | IRF reporter ([2]; agonist: 3'3'-cGAMP 10 ug/mL) | IRF reporter ([2]; agonist: LPS 0.1 ug/mL) | IRF reporter ([2]; agonist: MPLA […]) | viability score [3]
1 | COc1cc2nc(N(C)CCCNC(=O)C3CCCO3)nc(N)c2cc1OC.Cl (stereo unspecified) | 0.585 ± 0.096 | 0.838 ± 0.14 | 0.958 ± 0.056 | 0.382 ± 0.26 | 0.996 ± 0.22 | 1.09 ± 0.2 | 0.996 (active)
2 | Cc1cc(OCC(O)CN2CCCCC2C)cc(C)c1Cl.Cl (stereo unspecified) | 0.79 ± 0.15 | 0.97 ± 0.08 | 0.796 ± 0.048 | 0.955 ± 0.048 | 1.2 ± 0.17 | 1.25 ± 0.23 | 0.923 (active)
3 | CCOC(=O)n1ccn(C)c1=S | 1.26 ± 0.21 | 1.04 ± 0.33 | 0.909 ± 0.067 | 0.913 ± 0.03 | 1.18 ± 0.48 | 1.11 ± 0.09 | 0.992 (active)
4 | COc1cc(C2Oc3cc(C4Oc5cc(O)cc(O)c5C(=O)C4O)ccc3OC2CO)ccc1O (stereo unspecified) | 1.11 ± 0.083 | 1.07 ± 0.057 | 1.13 ± 0.029 | 0.988 ± 0.082 | 0.93 ± 0.17 | 1 ± 0.17 | 0.981 (active)
5 | N#C[C@@H]1CCCN1C(=O)CNC12CC3CC(CC(O)(C3)C1)C2 | 0.79 ± 0.14 | 0.851 ± 0.15 | 0.862 ± 0.048 | 0.863 ± 0.06 | 1.05 ± 0.18 | 1.11 ± 0.21 | 0.993 (active)
6 | O=C(NN=Cc1c(O)ccc2ccccc12)c1[nH]ncc1I | 1.93 ± 0.15 | 1.24 ± 0.081 | 1.4 ± 0.063 | 0.491 ± 0.021 | 1.32 ± 0.076 | 1.3 ± 0.094 | 0.906 (active)
7 | CCOC(=O)C(CCc1ccccc1)NC1CCc2ccccc2N(CC(=O)O)C1=O.Cl (stereo unspecified) | 1.13 ± 0.28 | 1.04 ± 0.072 | 1.05 ± 0.079 | 0.967 ± 0.04 | 1.24 ± 0.15 | 1.33 ± 0.21 | 1 (active)
8 | CCCOc1cccc(C(=O)Nc2scc(-c3ccccc3)c2C(=O)OC(C)C)c1 | 1.79 ± 0.35 | 1.24 ± 0.16 | 2.23 ± 0.46 | 0.635 ± 0.056 | 0.66 ± 0.22 | 0.65 ± 0.041 | 0.883 (active)
9 | O=c1oc2cc(O)ccc2c2ccccc12 | 1.05 ± 0.12 | 0.932 ± 0.085 | 1.06 ± 0.038 | 0.813 ± 0.15 | 1.06 ± 0.097 | 1.28 ± 0.17 | 0.782 (active)
10 | COC(=O)C1=CN(CC2CCCO2)C=C(C(=O)OC)C1c1ccccc1Cl (stereo unspecified) | 1.67 ± 0.13 | 1.21 ± 0.069 | 2.32 ± 0.14 | 0.796 ± 0.051 | 0.845 ± 0.066 | 0.686 ± 0.043 | 0.982 (active)
11 | CC(C)c1ccc(NC(=O)C2CCCCC2C(=O)O)cc1 (stereo unspecified) | 1.19 ± 0.074 | 1.06 ± 0.07 | 0.994 ± 0.071 | 0.93 ± 0.031 | 1.51 ± 0.1 | 1.24 ± 0.12 | 0.996 (active)
12 | O=C(CSc1ccc(F)cc1)N1CCn2nc3c(c2C1)CCC3 | 1.39 ± 0.087 | 1.01 ± 0.1 | 1.05 ± 0.056 | 1.03 ± 0.11 | 1.03 ± 0.064 | 1.03 ± 0.12 | 1 (active)
13 | COC(C)(CNC(=O)CSc1ccc(F)cc1)c1cccc(Cl)c1 (stereo unspecified) | 1.11 ± 0.4 | 1.07 ± 0.11 | 1.01 ± 0.074 | 0.973 ± 0.082 | 0.992 ± 0.13 | 1.12 ± 0.32 | 0.987 (active)
